This is an account of results in PubChem BioAssay (Tox21).

Several values for one entry are separate records, joined by “and”; a condition that tells them apart may be missing. Identical values can stand only once. Inconclusive results are not listed. More than one record can exist for a structure, and the calls need not agree. Activity calls are given as the source filed them. Unless noted, calls come from the whole dose curve; as a rule, active = well fitted curve in the direction sought with a large enough effect in the repeat runs; inconclusive = weak or mixed curves; inactive = no such curve, though single readings can be large; an effect the other way counts as inactive or inconclusive.

Test [1] deals with Thyrotropin-releasing hormone receptor (Homo sapiens) (UniProt P34981). Kind of test: qHTS assay to identify small molecule agonists of the thyrotropin-releasing hormone receptor (TRHR) signaling pathway (AID 1346891; calls by dose curve; note: series mostly up to about 58 µM). Summed up:
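HEK293 cells expressing TRHR plated 18 h at 37 C/5% CO2, calcium dye-loaded 2 h at 37 C, then compound added (agonist mode); kinetic calcium fluorescence read 3 min at 1 s intervals; 15 concentrations in triplicate.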

Test [2] in a line: Human pregnane X receptor (PXR) small molecule agonists, qHTS cell viability counter screen (AID 1346977). Note: nearly all actives have a fitted effect of over 50% in size. In outline: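 PXR-Luc HepG2 cells (2,000/well, 5% charcoal-stripped FBS) preincubated 5 hr, then exposed to compounds 24 hr at 37 C. Viability read in the same wells by CellTiter-Fluor fluorescence, reagent added at 23 hr, 1 hr incubation.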
Test [3] can be described thus: Caspase-3/7 induction in HepG2 cells by small molecules, qHTS assay (AID 1346978). Note: nearly all actives have a fitted effect of over 15% in size. Summed up: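 Wild-type HepG2 cells, 2,000/well, settled 5 hr at 37 C and 5% CO2, then compound-treated for 17 hr; caspase-3/7 activity read by luminescent Caspase-Glo 3/7 after 30 min at room temperature.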
The nature of test [4]: Caspase-3/7 induction in CHO-K1 cells by small molecules, qHTS cell viability counter screen (AID 1346979). Note: nearly all actives have a fitted effect of over 35% in size. In outline:
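Wild-type CHO-K1 cells (1,500/well) treated with compound after 5 h plating; after 16 h at 37C, viability read as CellTiter-Fluor fluorescence following 1 h reagent incubation, in the same wells as the caspase read.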

Test [5] is described as follows: Caspase-3/7 induction in CHO-K1 cells by small molecules, qHTS assay (AID 1346980). Note: nearly all actives have a fitted effect of over 15% in size. In outline:
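Wild-type CHO-K1 cells exposed to compounds for 17hr at 37 C, 5% CO2. Caspase-3/7 activity then measured by Caspase-Glo 3/7 luminescence after 30min at room temperature.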

Test [6] can be described thus: Caspase-3/7 induction in HepG2 cells by small molecules, qHTS cell viability counter screen (AID 1346981). Note: series mostly up to about 92 µM; nearly all actives have a fitted effect of over 30% in size. In outline: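 After a 5-hr attachment period at 37 C and 5% CO2, wild-type HepG2 cells received compounds in DMSO. Sixteen hours later CellTiter-Fluor was dispensed and the fluorescent signal quantified after a further hour.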
Test [7] has as its target Nuclear receptor subfamily 1 group I member 2 (Homo sapiens) (UniProt O75469). The test can be described thus: Human pregnane X receptor (PXR) small molecule agonists, qHTS assay (AID 1346982). Note: nearly all actives have a fitted effect of over 35% in size. Note: potency is the fitted concentration of half-maximal effect. In outline:
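Tox21 qHTS; PXR-Luc HepG2; compounds pinned from DMSO; 24 hr, 37 C; ONE-Glo luciferase detection, 30 min room temperature.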

Test [8] has as its target Nuclear receptor subfamily 1 group I member 2 (Rattus norvegicus) (UniProt Q9R1A7). Kind of test: Rat pregnane X receptor (rPXR) activation by small molecules, qHTS assay (AID 1346983). Note: nearly all actives have a fitted effect of over 20% in size. Particulars: rPXR luciferase reporter cells, One-Glo luminescence, 24 h; max activation: stronger effect = higher value. Summed up:
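Cell-based rPXR activation assay: rPXR cells, 2,000 per well, rested 5hr at 37 C, then exposed to compounds in DMSO for 24 hr at 37 C. Luciferase activity read by One-Glo luminescence after 30 min at room temperature.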

Test [9] addresses Nuclear receptor subfamily 1 group I member 2 (Homo sapiens) (UniProt O75469). The test can be described thus: CYP3A4 induction through human pregnane X receptor (PXR) by small molecules, qHTS assay (AID 1346984). Note: nearly all actives have a fitted effect of over 40% in size. Note: potency is the fitted concentration of half-maximal effect. In outline: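 Cells (DPX-2; HepG2 with PXR element plus CYP3A4-promoter luciferase) settled 5hr, then were treated 24hr at 37C. A 3hr, 3uM-final Luciferin-IPA step preceded luminescence measurement with One-Glo.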

Test [10] has the same target. The test can be described thus: Human pregnane X receptor (PXR) activation by small molecules, qHTS assay (AID 1346985). Note: nearly all actives have a fitted effect of over 40% in size. Summed up: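 DPX-2 cells (HepG2 co-transfected with a PXR response element and a CYP3A4-promoter luciferase construct) were seeded at 2,000 per well, rested 5 hr at 37C, then exposed to DMSO-dissolved compounds for 24 hr. Activation was read as luciferase luminescence.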

The target of test [11] is Acetylcholinesterase (Homo sapiens) (UniProt P22303). The test can be described thus: Acetylcholinesterase (AChE) small molecule antagonists: colormetric cell-based qHTS assay (AID 1347395; calls by dose curve; note: nearly all actives have a fitted effect of over 30% in size; note: potency is the fitted concentration of half-maximal effect). In outline: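 SH-SY5Y cells attached overnight, exposed to compound 30 min at 37 C, then given DTNB/acetylthiocholine; after 90 min at 37 C, colorimetric thiocholine read gives cellular AChE activity.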

Test [12] has the same target. Kind of test: Acetylcholinesterase (AChE) small molecule antagonists: fluorescence cell-based qHTS assay (AID 1347398; calls by dose curve; note: nearly all actives have a fitted effect of over 50% in size; note: potency is the fitted concentration of half-maximal effect). Particulars: Potency: AChE activity. In outline:
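Cells (SH-SY5Y) attached overnight, were dosed with compound or DMSO vehicle for 30 min at 37 C, and then incubated 40 min at room temperature with acetylthiocholine and Thiolite Green; green fluorescence indexed AChE activity.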

Test [13] shares this target. Kind of test: Acetylcholinesterase (AChE) small molecule antagonists: enzyme-based qHTS assay with human liver microsomes (AID 1347399; calls by dose curve; note: nearly all actives have a fitted effect of over 60% in size; note: potency is the fitted concentration of half-maximal effect). The conditions noted are these: Potency: qHTS inhibition. In outline: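 Recombinant human AChE (50 mU/mL in the enzyme mix) and human liver microsomes (0.25 mg/mL final) were preincubated with compound and NADPH (0.25 mg/mL final) for 30 min at 37 C. Acetylthiocholine/DTNB was then added; thiocholine was read colorimetrically after 10 min at room temperature.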

The target of test [14] is Cytochrome P450 2D6 (Homo sapiens) (UniProt P10635). Kind of test: Cytochrome P450 Family 2 Subfamily D Member 6 (CYP2D6) small molecule antagonists: luciferase reporter qHTS assay (AID 1671196). Note: nearly all actives have a fitted effect of over 50% in size. Note: potency is the fitted concentration of half-maximal effect. Summed up: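 Room-temperature luminescent CYP2D6 activity assay: compound preincubated 10 min with enzyme–substrate mix, NADPH-initiated reaction 1 h, detection reagent 20 min before reading.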

The target in test [15] is Cytochrome P450 2C19 (Homo sapiens) (UniProt P33261). The test can be described thus: Cytochrome P450 Family 2 Subfamily C Member 19 (CYP2C19) small molecule antagonists: luciferase reporter qHTS assay (AID 1671197). Note: nearly all actives have a fitted effect of over 65% in size. Note: potency is the fitted concentration of half-maximal effect. Summed up:
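Inhibition of CYP2C19 was scored from loss of luminescence in a P450-Glo proluciferin substrate assay, NADPH-started and run 1 h at 37C, with ketoconazole as positive control.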

The target of test [16] is Cytochrome P450 2C9 (Homo sapiens) (UniProt P11712). The test can be described thus: Cytochrome P450 Family 2 Subfamily C Member 9 (CYP2C9) small molecule antagonists: luciferase reporter qHTS assay (AID 1671198). Note: nearly all actives have a fitted effect of over 50% in size. Note: potency is the fitted concentration of half-maximal effect. Summed up: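 P450-Glo proluciferin substrate with CYP2C9 enzyme; 10 min RT preincubation, then NADPH regeneration 1 h at 37C; luciferin detection reagent 20 min RT, luminescence in relative luminescence units.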

The target of test [17] is Cytochrome P450 1A2 (Homo sapiens) (UniProt P05177). Kind of test: Cytochrome P450 Family 1 Subfamily A Member 2 (CYP1A2) small molecule antagonists: luciferase reporter qHTS assay (AID 1671199). Note: nearly all actives have a fitted effect of over 50% in size. Note: potency is the fitted concentration of half-maximal effect. Summed up: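 Room-temperature CYP1A2 reaction with proluciferin substrate: compounds added from DMSO, 10 min preincubation, NADPH regeneration for 1 h. Luciferin detection reagent then added; luminescence recorded as RLU.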

Test [18] addresses Voltage-gated inwardly rectifying potassium channel KCNH2 (Homo sapiens) (UniProt Q12809). Kind of test: Human Ether-a-go-go-Related Gene (hERG) channel small molecule antagonists: fluorescence cell-based qHTS assay (AID 1671200). In outline: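 hERG-U2OS cells plated overnight at 37 C, loaded with FluxOR II dye 1 h at RT in dark; after 10 min, thallium stimulus added. Fluorescence (480/540 nm) read kinetically for 2 min at 1 s intervals.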

The target in test [19] is Cytochrome P450 3A4 (Homo sapiens) (UniProt P08684). Kind of test: Cytochrome P450 Family 3 Subfamily A Member 4 (CYP3A4) small molecule antagonists: luciferase reporter qHTS assay (AID 1671201). In outline:
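P450-Glo CYP3A4 luminescent assay: compounds preincubated 10 min at room temperature with enzyme and proluciferin substrate, NADPH regeneration added, 1 h room-temperature reaction, stopped with luciferin detection reagent; luminescence read after 20 min. Ketoconazole positive control.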

In test [20] the target is Acetylcholinesterase (Homo sapiens) (UniProt P22303). Kind of test: Acetylcholinesterase (AChE) small molecule antagonists: enzyme-based qHTS assay (AID 1347397; calls by dose curve; note: nearly all actives have a fitted effect of over 55% in size; note: potency is the fitted concentration of half-maximal effect). The conditions noted are these: Potency: AChE enzyme activity inhibition. Summed up: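 In this quantitative HTS, compounds from the Tox21 10K collection were preincubated 30 min at ambient temperature with recombinant human AChE dispensed at 50 mU/mL. Hydrolysis of acetylthiocholine was then followed for 10 min by DTNB colour development.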
% is set by controls: 0 for no effect and ±100 for the full control effect.

Sequence of Cytochrome P450 3A4 (Homo sapiens) (P08684 whole entry, looked up): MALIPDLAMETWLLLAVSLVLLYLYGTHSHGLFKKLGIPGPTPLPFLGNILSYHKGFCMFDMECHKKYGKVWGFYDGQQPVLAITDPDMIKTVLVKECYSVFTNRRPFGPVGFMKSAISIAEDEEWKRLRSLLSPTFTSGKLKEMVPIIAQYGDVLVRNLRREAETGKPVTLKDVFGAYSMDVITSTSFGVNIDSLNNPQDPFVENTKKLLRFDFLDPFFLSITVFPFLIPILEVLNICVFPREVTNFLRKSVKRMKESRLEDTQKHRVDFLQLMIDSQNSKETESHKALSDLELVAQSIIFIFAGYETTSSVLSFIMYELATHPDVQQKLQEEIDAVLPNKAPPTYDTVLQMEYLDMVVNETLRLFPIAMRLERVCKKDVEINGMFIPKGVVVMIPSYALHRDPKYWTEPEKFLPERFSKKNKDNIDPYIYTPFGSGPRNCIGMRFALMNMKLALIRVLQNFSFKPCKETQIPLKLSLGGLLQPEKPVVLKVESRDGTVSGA
Sequence of Voltage-gated inwardly rectifying potassium channel KCNH2 (Homo sapiens) (Q12809 whole entry, looked up): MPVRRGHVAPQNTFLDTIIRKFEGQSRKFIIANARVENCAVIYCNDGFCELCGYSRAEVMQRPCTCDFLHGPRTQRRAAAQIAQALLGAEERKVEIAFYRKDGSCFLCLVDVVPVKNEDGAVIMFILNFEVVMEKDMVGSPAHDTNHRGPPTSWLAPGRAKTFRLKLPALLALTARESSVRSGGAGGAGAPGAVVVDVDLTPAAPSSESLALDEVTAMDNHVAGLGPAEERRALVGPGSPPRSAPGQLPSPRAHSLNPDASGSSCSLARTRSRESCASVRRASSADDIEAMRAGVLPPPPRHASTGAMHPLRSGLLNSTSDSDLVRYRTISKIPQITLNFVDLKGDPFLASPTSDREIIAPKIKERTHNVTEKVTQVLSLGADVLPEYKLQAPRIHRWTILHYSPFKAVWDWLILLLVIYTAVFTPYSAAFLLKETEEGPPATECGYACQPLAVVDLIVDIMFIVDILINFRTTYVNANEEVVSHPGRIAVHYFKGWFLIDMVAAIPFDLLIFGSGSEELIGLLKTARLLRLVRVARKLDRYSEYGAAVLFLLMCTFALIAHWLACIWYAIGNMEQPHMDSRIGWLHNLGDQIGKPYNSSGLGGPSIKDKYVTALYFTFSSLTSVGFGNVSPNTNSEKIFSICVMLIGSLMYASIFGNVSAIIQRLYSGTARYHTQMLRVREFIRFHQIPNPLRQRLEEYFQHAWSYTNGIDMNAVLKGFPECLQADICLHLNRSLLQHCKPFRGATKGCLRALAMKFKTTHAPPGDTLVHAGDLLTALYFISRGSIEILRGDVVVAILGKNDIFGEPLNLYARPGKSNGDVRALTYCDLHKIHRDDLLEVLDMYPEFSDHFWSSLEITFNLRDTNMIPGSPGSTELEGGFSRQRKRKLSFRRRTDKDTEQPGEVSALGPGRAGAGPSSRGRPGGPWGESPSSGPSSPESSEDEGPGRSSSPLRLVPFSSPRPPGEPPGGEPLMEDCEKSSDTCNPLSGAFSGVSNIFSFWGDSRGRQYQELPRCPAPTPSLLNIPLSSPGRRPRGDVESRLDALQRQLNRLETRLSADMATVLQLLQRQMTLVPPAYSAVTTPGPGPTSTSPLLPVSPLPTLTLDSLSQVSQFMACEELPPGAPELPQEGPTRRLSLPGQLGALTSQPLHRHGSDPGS
Sequence of Nuclear receptor subfamily 1 group I member 2 (Rattus norvegicus) (Q9R1A7 whole entry, looked up): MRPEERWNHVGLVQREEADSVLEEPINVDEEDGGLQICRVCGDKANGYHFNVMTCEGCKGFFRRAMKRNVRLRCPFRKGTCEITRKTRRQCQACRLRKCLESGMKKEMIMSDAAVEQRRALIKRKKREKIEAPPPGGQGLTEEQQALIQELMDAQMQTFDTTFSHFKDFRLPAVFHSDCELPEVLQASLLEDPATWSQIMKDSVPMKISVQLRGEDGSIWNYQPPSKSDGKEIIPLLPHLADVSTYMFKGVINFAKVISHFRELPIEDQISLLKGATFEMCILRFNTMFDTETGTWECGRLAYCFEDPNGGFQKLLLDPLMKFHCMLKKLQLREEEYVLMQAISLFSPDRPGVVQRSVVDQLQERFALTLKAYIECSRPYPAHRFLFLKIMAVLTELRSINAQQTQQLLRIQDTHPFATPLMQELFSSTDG
Sequence of Cytochrome P450 2D6 (Homo sapiens) (P10635 whole entry, looked up): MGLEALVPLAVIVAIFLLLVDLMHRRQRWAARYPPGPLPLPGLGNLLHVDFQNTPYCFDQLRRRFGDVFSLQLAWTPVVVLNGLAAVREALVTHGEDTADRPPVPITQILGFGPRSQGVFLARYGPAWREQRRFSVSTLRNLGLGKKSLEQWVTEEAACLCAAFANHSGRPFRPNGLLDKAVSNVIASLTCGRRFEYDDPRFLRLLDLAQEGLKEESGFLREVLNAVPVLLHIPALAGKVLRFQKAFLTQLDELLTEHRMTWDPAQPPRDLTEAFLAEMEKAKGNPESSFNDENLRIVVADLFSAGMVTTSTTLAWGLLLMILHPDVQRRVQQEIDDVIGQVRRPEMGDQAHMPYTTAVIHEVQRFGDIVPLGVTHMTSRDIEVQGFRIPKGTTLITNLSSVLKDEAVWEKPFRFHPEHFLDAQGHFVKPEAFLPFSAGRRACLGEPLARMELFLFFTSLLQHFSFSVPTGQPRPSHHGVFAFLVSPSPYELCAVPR
Sequence of Thyrotropin-releasing hormone receptor (Homo sapiens) (P34981 whole entry, looked up): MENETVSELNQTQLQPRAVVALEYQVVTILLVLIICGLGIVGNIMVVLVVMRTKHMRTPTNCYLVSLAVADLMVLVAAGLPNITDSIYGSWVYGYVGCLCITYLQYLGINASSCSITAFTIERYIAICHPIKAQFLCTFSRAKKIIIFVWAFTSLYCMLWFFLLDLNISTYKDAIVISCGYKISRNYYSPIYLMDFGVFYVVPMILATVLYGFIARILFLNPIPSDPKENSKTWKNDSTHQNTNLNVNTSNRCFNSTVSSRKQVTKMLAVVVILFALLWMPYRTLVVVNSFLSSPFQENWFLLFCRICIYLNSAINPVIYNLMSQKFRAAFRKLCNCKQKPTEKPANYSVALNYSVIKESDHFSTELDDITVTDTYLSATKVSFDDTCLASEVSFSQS
Sequence of Cytochrome P450 2C19 (Homo sapiens) (P33261 whole entry, looked up): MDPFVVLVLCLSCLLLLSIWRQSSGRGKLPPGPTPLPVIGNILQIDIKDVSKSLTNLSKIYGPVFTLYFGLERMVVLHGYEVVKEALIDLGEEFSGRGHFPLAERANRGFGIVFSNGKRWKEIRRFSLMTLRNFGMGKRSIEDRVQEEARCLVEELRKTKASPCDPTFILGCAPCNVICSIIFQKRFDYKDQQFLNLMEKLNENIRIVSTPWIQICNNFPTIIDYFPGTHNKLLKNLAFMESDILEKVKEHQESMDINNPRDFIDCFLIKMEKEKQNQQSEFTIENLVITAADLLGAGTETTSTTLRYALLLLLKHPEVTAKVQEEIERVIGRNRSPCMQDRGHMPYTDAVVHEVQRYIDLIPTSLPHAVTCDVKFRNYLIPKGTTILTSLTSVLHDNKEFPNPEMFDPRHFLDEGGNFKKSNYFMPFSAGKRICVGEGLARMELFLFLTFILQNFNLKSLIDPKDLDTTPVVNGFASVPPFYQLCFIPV
Sequence of Cytochrome P450 2C9 (Homo sapiens) (P11712 whole entry, looked up): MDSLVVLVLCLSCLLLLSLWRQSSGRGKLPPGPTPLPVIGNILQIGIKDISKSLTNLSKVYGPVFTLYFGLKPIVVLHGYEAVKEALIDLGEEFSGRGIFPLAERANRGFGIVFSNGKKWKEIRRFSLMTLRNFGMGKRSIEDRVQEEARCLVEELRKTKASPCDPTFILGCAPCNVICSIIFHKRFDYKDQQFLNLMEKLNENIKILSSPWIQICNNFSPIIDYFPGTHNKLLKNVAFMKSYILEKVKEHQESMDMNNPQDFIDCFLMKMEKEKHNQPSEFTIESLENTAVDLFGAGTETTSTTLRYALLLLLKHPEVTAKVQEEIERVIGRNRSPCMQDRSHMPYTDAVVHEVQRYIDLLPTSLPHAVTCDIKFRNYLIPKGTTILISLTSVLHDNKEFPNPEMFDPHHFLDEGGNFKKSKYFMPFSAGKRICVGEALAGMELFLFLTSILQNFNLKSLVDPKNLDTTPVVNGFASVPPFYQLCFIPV
Sequence of Cytochrome P450 1A2 (Homo sapiens) (P05177 whole entry, looked up): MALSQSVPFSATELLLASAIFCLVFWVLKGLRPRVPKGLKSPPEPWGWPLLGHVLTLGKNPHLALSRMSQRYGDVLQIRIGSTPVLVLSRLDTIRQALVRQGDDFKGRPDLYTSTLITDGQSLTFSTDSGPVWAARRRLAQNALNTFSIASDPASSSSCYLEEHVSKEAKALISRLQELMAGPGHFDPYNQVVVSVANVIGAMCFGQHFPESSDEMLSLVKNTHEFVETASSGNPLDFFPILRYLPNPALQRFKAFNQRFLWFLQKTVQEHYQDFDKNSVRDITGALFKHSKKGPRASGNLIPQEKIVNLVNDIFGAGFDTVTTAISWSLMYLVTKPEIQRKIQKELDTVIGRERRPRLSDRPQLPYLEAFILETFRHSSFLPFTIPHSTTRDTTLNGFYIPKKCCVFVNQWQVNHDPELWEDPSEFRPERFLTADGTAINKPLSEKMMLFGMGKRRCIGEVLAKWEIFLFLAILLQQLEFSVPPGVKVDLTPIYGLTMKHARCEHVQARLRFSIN
Sequence of Nuclear receptor subfamily 1 group I member 2 (Homo sapiens) (O75469 whole entry, looked up): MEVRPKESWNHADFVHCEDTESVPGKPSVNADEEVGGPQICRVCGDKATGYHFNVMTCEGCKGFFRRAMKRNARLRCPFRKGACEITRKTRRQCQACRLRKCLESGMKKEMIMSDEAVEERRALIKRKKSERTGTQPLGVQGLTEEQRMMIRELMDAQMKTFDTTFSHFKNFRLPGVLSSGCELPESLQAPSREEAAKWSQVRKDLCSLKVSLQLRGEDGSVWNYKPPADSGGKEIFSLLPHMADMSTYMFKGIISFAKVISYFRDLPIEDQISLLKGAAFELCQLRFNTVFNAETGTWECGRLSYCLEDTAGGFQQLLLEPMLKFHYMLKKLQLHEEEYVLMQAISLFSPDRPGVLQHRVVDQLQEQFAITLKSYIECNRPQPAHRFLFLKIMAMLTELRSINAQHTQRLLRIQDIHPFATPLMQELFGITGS

Take `CNC(=O)Oc1cccc2ccccc12`: the outcome in [1], in test [3] and in test [5] was inactive. For the same compound, the Potency result in test [2], in test [4], in test [6], in test [10], in test [18] and in test [19] was “inactive” in each case. Also, the Potency was 68 µM (active) and inactive in test [7]; 3.16 µM (active) in test [9]; 2.22 µM (active) and inactive in test [11]; 3.56 µM (active) in test [12]; “inactive and 89.4 µM (active)” in test [13]; 39.6 µM (active) and inactive in test [14]. Further, the Potency is 35.3 µM (active) and 63.3 µM (active) and 17.4 µM (active) in test [15]; 28 µM (active) and inactive in test [16]; 3.14 µM (active) and 8.94 µM (active) in [17]. Further, the max activation in test [8] was -0.0164% (inactive).

Turning to `O=C/C=C/c1ccccc1`, the call in [1], in test [3] and in test [5] was inactive. For the same compound, the Potency entry in [2], in test [4], in test [6], in [9], in [10] and in test [11] was “inactive” in each case. In addition, the Potency result in test [13], in test [14], in test [16], in test [18] and in [19] was “inactive” in each case. Further, in [8], the max activation is 2.2% (inactive). The Potency result is “inactive and 64 µM (active)” in test [20]; “inactive and 36 µM (active)” in [12]; “inactive and 79.6 µM (active)” in [15]; “inactive and 39.9 µM (active)” in [17].

On to `C[C@H]1C(=O)O[C@@H]2CCN3CC=C(COC(=O)[C@](C)(O)[C@]1(C)O)[C@H]23`, for which the compound was called inactive in test [1], in test [3] and in test [5]. The Potency result in test [2], in test [4], in test [6], in test [7], in test [9] and in test [10] was “inactive” in each case. For the same compound, the Potency entry in test [20], in test [12], in test [13], in test [15], in [16] and in test [17] was “inactive” each time. For the same compound, the Potency result in test [18] and in test [19] was “inactive” throughout. In test [8], the max activation was -2.06% (inactive). Besides, the Potency result in [14] was “inactive and 30.9 µM (active)”.
